A selection: hits, their analogues and other compounds. The true share with any hit is near 21%.
Pf growth 96h = Primary qHTS for delayed death inhibitors of the malarial parasite plastid, 96 hour incubation; 320,000 tested, 6.9% active; Potency, µM (highest dose often 28.7 µM), for inactives: top-dose activity change, negative = inhibition, actives largely listed as inhibitors; P. falciparum luciferase reporter growth, 96 h; also: potency is read from the fitted curve at half-maximal effect; % is scaled to controls: 0 for no effect and ±100 for the full control effect
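Luminescence readout: decreased luciferase signal marks inhibited growth of reporter-expressing P. falciparum in infected red cells (2% hematocrit, 0.05% parasitemia final), exposed to compound two generations (96 h, 37 C, 5% CO2).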
Shiga toxin inh = A qHTS for Small Molecule Inhibitors of Shiga Toxin; Vero cells, Shiga toxin protein synthesis inhibition reporter; inhibition, % at 38.7 µM; 290,000 tested, 9.2% active; AID 2315, 2010; in the data active = inhibition mostly above about 28%, no sharp cut-off; inactive = mostly below about 43%; also: 0% is about no effect
Pf growth 48h = Primary qHTS for delayed death inhibitors of the malarial parasite plastid, 48 hour incubation. P. falciparum luciferase growth in erythrocytes, 48 h. Potency, µM (top dose mostly 28.7 µM), for the others: top-dose activity change, negative = inhibition, hits mostly inhibitors. 310,000 tested, 5.9% active; also: potency is read from the fitted curve at half-maximal effect; % is scaled to controls: 0 for no effect and ±100 for the full control effect
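Here the parasites carry a stable luciferase gene and grow inside erythrocytes in Albumax-based RPMI medium with compound for one erythrocytic cycle. Activity is scored as loss of luminescent signal.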
Cycloheximide cs = Cycloheximide Counterscreen for Small Molecule Inhibitors of Shiga Toxin | cell reporter, cycloheximide protein synthesis inhibition counterscreen | max response, % | 300,000 tested, 12% active | AID 2314, 2010; in the data active = max response mostly above about 13%, no sharp cut-off; inactive = mostly below about 14%; also: read at 38.3 µM for the half of the compounds with a filed dose; 0% is about no effect
* = called active by the depositor; [ ] = remark or other dose. Unless noted, calls follow the shape of the dose curve; as a rule, active = well fitted inhibition curve with a large enough effect; inconclusive = small, poorly fitted or top-dose-only effect, or another doubt; inactive = no such curve, though single readings can be large or run the other way.

What do the screens show for `NS(=O)(=O)c1cccc(NS(=O)(=O)c2cccc(C(F)(F)F)c2)c1`?
Pf growth 96h: 14.3%; Shiga toxin inh: -11.0; Pf growth 48h: 3.8%; Cycloheximide cs: 0.4

How did CCCCc1ccc(-n2c(Cc3cccs3)n[nH]c2=S)cc1 do in these assays?
Pf growth 96h: inconclusive; Shiga toxin inh: -13.6; Pf growth 48h: -12.1%; Cycloheximide cs: -7.6

How did Cc1ccccc1NC(=O)c1cc(=O)c2ccccc2o1 do in these assays?
Pf growth 96h: 30.1%; Shiga toxin inh: 30.4; Pf growth 48h: 47.8%; Cycloheximide cs: 15.9

Results for Cc1cc(C(=O)CSc2nnc(-c3ccco3)o2)c(C)n1Cc1ccco1 ?
Pf growth 96h: inconclusive; Shiga toxin inh: 96.3*; Pf growth 48h: -11.2%; Cycloheximide cs: 30.7*

How did COc1ccc(NC(=O)c2oc3ccccc3c2C)c(OC)c1 do in these assays?
Pf growth 96h: -14.4%; Shiga toxin inh: 46.5*; Pf growth 48h: 17.5%; Cycloheximide cs: 16.1*

Results for CC1CCCCN1CCNC(=O)c1ccc2c(c1)N(Cc1cccc(Cl)c1)C(=O)c1ccccc1S2=O (stereo unspecified) ?
Pf growth 96h: 1.6%; Shiga toxin inh: -9.5; Pf growth 48h: 2.94µM*; Cycloheximide cs: -3.8

How did CCOC(=O)/C(C#N)=C/c1c(N2CCN(c3ccccc3)CC2)nc2c(C)cccn2c1=O do in these assays?
Pf growth 96h: inconclusive; Shiga toxin inh: -3.8; Pf growth 48h: inconclusive; Cycloheximide cs: -0.9

How did CCC(C)C(=O)Nc1nc(C)c(-c2csc(Nc3cc(Cl)ccc3OC)n2)s1 (stereo unspecified) do in these assays?
Pf growth 96h: 14.7µM*; Shiga toxin inh: -17.4; Pf growth 48h: 10.4µM*; Cycloheximide cs: -3.0

What do the screens show for `O=S(=O)(c1ccc2c(c1)CCCC2)N1CCNCC1`?
Pf growth 96h: 7.6%; Pf growth 48h: -7.7%

What do the screens show for `Cc1ccc(NC(=S)N/N=C/c2c(C)[nH]c3ccccc23)cc1`?
Pf growth 96h: inconclusive; Shiga toxin inh: 79.7*; Pf growth 48h: inconclusive; Cycloheximide cs: 22.7*

Results for Cc1ccc(NC(=O)c2cncc(Br)c2)cc1S(=O)(=O)N(C)C ?
Pf growth 96h: 11.6%; Shiga toxin inh: 99.0*; Pf growth 48h: 84.3%; Cycloheximide cs: 38.0*

How did Cc1cc(=O)[nH]c(SCC(=O)Nc2ccc(Br)cc2)c1C#N do in these assays?
Pf growth 96h: 14.7µM*; Shiga toxin inh: 5.3; Cycloheximide cs: 1.3

What do the screens show for `O=C(c1ccc(Cl)nc1)c1cccs1`?
Pf growth 96h: 45.5%; Shiga toxin inh: 14.5; Pf growth 48h: 13.7%; Cycloheximide cs: -2.7

What do the screens show for `COc1ccc(CCNc2oc(-c3ccc(C)cc3)nc2C#N)cc1OC`?
Pf growth 96h: -11.8%; Shiga toxin inh: 9.2; Pf growth 48h: -18.7%; Cycloheximide cs: 12.2

Results for O=C(CN1CCC(C(=O)c2ccc(F)cc2)CC1)NCc1ccccc1F ?
Pf growth 96h: 6.57µM*; Shiga toxin inh: 14.6; Pf growth 48h: -25.3%; Cycloheximide cs: -3.4

How did COc1ccccc1NC(=O)Cc1nnc(SCC(=O)NC2CCCCC2)n1C do in these assays?
Pf growth 96h: 4.4%; Shiga toxin inh: -8.9; Pf growth 48h: -15.3%; Cycloheximide cs: 3.8

How did CCOC(=O)c1c(C)nc2c(c(SC)nn2-c2ccccc2)c1N do in these assays?
Pf growth 96h: inconclusive; Shiga toxin inh: -5.5; Pf growth 48h: inconclusive; Cycloheximide cs: -1.3

How did O=C(O)c1cccc(NS(=O)(=O)c2ccc3c(c2)C(=O)c2ccccc2C3=O)c1 do in these assays?
Pf growth 96h: -17.7%; Shiga toxin inh: 19.6; Pf growth 48h: 24.2%; Cycloheximide cs: 15.8*

Results for O=C1CS/C(=N\N=C\c2ccco2)N1c1ccccc1 ?
Pf growth 96h: 5.2%; Shiga toxin inh: 44.8; Pf growth 48h: 28.3%; Cycloheximide cs: 14.5*

Results for CN1CCN(C(=O)C2CCCCC2)CC1 ?
Pf growth 96h: -1.6%; Pf growth 48h: -6.1%

What do the screens show for `COc1ccc2c(-c3ccccc3)cc(=O)[nH]c2c1`?
Shiga toxin inh: 73.2; Pf growth 48h: inconclusive; Cycloheximide cs: 11.2

How did COc1ccc(N=C2C(=Nc3ccc(OC)cc3)N(c3ccc(OC)cc3)C(=S)N2c2ccccc2)cc1 do in these assays?
Shiga toxin inh: 69.6*; Pf growth 48h: 28.3%; Cycloheximide cs: 59.6*

Results for CCOC(=O)c1sc(NN=C(C(=O)OC)C(=O)OC)c(C(=O)OCC)c1C ?
Pf growth 96h: inconclusive; Shiga toxin inh: 31.9*; Pf growth 48h: inconclusive; Cycloheximide cs: 6.6

From PubChem BioAssay
